Targets with a hit are over-represented here; the source holds about 7,900 in all. About 0.6% of all pairs of compound and target were hits.
Compound: c1cn2cc(-c3ccc4cn[nH]c4c3)nc(Nc3ccc(N4CCOCC4)cc3)c2n1 [entospletinib]
Assay: log2 fold change, soluble protein after heating vs DMSO (PISA); higher = thermal stabilisation; K562 cells, 10 uM, 30 min; active = over 0.2 and 3.5 SD of the protein, either way, in both replicates (recomputed)
Method in brief: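 K562 cells at 2×10^6 cells/mL were given 10 μM compound for 30 min. Aliquots then went through 3 min of heating across 48°C-58°C, were pooled, and were extracted in PBS with 0.5% NP-40 at 4°C, and the supernatant after 21,000xg for 90 min was quantified by TMTpro 16plex LC-MS/MS with channel sums equalised. Thermal stability relative to control samples, from duplicates, is given as log2 fold change.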

Chain of UniProt O00220 (O00220 whole entry, looked up): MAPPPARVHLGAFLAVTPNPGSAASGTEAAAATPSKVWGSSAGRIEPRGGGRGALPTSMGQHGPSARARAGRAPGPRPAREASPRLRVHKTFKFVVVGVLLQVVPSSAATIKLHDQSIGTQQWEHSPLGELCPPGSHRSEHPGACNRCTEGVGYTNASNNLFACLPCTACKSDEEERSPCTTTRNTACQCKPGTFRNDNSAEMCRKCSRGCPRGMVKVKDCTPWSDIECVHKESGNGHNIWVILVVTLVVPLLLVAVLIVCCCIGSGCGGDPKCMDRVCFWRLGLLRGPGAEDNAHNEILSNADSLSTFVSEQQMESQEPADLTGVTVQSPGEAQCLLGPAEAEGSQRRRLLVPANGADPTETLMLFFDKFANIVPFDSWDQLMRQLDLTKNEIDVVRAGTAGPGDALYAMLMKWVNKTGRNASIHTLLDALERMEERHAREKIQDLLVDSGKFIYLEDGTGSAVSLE
Chain of UniProt Q9UGM6 (Q9UGM6 whole entry, looked up): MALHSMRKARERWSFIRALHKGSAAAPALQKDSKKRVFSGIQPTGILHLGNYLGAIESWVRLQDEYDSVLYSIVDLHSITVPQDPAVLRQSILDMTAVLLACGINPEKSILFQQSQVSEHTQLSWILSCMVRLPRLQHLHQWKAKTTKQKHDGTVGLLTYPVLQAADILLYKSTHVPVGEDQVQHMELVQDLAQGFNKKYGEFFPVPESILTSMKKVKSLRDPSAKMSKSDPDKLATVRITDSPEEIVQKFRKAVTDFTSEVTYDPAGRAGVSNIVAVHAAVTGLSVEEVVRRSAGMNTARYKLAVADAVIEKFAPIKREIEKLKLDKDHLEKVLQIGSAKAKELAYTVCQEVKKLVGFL
Chain of UniProt Q9Y5K5 (Q9Y5K5 whole entry, looked up): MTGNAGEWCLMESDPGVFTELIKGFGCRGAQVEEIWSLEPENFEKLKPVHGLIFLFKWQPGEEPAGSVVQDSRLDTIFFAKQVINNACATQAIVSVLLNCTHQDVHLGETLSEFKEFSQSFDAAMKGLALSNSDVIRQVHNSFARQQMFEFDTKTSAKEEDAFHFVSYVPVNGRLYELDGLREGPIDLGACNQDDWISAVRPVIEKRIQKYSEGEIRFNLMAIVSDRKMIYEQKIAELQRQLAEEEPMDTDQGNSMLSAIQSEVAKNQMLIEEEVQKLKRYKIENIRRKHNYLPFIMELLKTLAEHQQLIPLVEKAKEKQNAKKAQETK
Chain of UniProt A6NHL2 (A6NHL2 whole entry, looked up): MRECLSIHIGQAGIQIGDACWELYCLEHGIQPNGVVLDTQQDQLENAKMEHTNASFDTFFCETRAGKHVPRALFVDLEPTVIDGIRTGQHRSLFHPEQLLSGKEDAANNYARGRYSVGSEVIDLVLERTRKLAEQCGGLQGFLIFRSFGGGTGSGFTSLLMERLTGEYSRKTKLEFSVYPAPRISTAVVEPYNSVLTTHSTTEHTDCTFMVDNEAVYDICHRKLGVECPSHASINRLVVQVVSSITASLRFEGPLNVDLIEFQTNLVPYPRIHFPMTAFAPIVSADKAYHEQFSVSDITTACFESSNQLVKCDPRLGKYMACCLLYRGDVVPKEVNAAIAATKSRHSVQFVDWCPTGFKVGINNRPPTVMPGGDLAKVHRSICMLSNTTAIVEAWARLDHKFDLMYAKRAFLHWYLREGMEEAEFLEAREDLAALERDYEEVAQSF
Chain of UniProt Q9BTX3 (Q9BTX3 whole entry, looked up): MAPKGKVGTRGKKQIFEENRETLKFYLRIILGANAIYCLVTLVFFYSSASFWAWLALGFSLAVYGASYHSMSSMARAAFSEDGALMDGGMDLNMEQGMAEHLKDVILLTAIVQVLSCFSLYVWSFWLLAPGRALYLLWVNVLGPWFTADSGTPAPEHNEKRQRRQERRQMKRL
Chain of UniProt P21796 (P21796 whole entry, looked up): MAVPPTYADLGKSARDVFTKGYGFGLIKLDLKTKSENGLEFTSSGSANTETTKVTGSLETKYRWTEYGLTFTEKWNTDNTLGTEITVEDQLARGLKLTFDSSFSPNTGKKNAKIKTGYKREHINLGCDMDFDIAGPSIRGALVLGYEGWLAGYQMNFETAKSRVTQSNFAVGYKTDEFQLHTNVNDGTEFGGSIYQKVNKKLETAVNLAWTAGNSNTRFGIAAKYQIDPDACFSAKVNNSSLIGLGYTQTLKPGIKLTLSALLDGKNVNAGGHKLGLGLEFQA
Chain of UniProt Q8TBZ6 (Q8TBZ6 whole entry, looked up): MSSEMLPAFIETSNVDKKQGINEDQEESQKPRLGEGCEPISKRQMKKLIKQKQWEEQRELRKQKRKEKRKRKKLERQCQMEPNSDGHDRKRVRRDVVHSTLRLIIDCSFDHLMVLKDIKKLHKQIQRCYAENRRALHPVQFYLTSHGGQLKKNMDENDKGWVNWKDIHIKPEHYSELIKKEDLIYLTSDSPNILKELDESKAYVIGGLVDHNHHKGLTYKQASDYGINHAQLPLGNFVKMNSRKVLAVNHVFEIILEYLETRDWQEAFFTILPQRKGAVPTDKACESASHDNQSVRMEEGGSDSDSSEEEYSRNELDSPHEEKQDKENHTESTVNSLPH
Chain of UniProt P98170 (P98170 whole entry, looked up): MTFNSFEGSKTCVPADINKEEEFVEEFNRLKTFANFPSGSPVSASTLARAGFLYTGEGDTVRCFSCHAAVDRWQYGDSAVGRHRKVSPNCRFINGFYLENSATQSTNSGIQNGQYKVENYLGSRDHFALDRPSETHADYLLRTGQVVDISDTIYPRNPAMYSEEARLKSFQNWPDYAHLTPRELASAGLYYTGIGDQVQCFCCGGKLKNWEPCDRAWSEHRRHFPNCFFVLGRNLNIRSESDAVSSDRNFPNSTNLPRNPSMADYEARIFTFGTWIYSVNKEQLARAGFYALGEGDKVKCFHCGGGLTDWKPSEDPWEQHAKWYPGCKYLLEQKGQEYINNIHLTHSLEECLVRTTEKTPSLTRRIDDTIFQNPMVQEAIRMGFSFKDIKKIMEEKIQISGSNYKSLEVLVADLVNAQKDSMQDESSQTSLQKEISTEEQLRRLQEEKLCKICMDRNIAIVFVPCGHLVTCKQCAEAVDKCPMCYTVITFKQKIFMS
Chain of UniProt Q9P253 (Q9P253 whole entry, looked up): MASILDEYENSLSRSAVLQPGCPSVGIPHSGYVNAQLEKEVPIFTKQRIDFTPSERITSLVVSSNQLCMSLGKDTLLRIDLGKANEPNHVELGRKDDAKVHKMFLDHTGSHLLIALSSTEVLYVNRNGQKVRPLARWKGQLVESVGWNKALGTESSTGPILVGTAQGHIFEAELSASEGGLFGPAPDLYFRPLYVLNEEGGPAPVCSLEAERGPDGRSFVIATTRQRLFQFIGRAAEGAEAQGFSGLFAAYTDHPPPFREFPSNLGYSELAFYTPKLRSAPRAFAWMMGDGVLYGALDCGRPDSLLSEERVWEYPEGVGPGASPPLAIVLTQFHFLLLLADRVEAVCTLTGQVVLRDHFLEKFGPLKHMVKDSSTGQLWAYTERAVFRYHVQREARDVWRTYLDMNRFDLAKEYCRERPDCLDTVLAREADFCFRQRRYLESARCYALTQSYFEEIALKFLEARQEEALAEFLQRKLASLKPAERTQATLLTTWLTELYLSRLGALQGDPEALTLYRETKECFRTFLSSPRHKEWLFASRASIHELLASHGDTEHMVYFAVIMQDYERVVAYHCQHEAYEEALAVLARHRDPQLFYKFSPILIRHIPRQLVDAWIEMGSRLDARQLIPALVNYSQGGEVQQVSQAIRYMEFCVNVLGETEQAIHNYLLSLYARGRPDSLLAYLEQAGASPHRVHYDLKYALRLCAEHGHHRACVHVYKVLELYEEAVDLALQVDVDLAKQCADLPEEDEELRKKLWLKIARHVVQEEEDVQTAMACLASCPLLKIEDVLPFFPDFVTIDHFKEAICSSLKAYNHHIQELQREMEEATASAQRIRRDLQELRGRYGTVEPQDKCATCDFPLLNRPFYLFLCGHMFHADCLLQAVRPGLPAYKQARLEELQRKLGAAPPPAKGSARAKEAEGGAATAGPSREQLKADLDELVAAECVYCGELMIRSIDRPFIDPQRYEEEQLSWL
Chain of UniProt P07951 (P07951 whole entry, looked up): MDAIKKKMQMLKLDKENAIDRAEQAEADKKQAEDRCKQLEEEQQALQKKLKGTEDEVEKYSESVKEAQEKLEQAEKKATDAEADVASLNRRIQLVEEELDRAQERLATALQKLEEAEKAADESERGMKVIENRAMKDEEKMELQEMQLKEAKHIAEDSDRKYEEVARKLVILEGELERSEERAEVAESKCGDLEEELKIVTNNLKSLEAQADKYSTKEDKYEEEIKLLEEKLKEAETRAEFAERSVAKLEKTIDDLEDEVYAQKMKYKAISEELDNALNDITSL
Chain of UniProt Q8N1B4 (Q8N1B4 whole entry, looked up): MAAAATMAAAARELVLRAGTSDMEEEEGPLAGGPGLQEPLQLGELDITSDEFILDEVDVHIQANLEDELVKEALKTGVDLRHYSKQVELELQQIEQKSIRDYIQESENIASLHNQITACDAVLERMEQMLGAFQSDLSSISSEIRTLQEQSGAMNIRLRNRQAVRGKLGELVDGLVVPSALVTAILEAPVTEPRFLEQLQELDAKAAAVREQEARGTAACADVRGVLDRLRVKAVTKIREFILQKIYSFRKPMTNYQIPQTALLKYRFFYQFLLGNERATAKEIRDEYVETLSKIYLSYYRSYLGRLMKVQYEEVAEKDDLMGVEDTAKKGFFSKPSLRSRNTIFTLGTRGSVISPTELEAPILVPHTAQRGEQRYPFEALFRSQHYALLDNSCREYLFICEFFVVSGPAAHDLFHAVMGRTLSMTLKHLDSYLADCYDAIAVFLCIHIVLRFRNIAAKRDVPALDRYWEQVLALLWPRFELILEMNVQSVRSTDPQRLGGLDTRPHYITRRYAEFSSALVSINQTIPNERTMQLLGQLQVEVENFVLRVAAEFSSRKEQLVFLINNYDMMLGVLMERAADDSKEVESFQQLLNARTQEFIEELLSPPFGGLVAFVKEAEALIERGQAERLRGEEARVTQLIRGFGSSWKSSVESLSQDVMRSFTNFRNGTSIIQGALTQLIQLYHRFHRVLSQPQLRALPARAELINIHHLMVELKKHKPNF

log2 fold change, inactive:
WARS2 (UniProt Q9UGM6) -0.042, TNPO3 (UniProt Q9Y5L0) -0.048, XIAP (UniProt P98170) -0.066, UCHL5 isoform 3 (UniProt Q9Y5K5) -0.025, TRIM44 (UniProt Q96DX7) 0.007, TRMT10A (UniProt Q8TBZ6) -0.055, WDR43 (UniProt Q15061) -0.048, VDAC1 (UniProt P21796) -0.012, VPS52 (UniProt Q8N1B4) 0.062, USP34 (UniProt Q70CQ2) -0.002, TNFRSF10A (UniProt O00220) 0.011, TPM2 (UniProt P07951) -0.069, VPS18 (UniProt Q9P253) -0.07, VPS13B (UniProt Q7Z7G8) 0.053, VPS39 (UniProt Q96JC1) -0.007, TMEM208 (UniProt Q9BTX3) -0.062, TUBAL3 (UniProt A6NHL2) -0.351

From the supplement of paper PMC10849652
